# Reference: PubChem BioAssay AID651953 (The Scripps Research Institute Molecular Screening Center, 2012)
# Among all 2,400 compounds or so, about 430 (18%) were called active. Cut-off read from the data, not from the text of the source: active = activation above about 12%; inactive = the rest. A selection follows.
# Assay: calcium activation in Ga16-expressing cells, counter-screen for TAAR1 antagonist project, cell-based, fluorescence (AID 651953);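 note: 0% = vehicle wells and 100% = saturating stimulus response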
# Conditions: agonist counterscreen, at 3 µM, hits give high values
row,SMILES,activation
1,COc1cc(SC#N)ccc1N=Cc1c(C)[nH]n(-c2ccc(C)cc2)c1=O,7.36% (inactive)
2,C=CCn1c(SCc2cccc(F)c2)nc2cc(C(=O)N3CCC(C(N)=O)CC3)ccc2c1=O,10.2% (inactive)
3,Cn1c(C(=O)NCCc2ccsc2)cc2c(=O)n(C)c3ccccc3c21,6.98% (inactive)
4,Cc1nc(N2CCN(c3ccccn3)CC2)c2c(C)c(C(=O)Nc3ccc(F)cc3)sc2n1,8.75% (inactive)
5,N#Cc1cccc(NC(=O)COC(=O)c2ccccc2C(=O)c2ccc(Cl)c([N+](=O)[O-])c2)c1,10.4% (inactive)
6,COc1ccc(-c2nn(-c3ccccc3)cc2C(=O)Nc2nccs2)cc1OC,7.16% (inactive)
7,OC(c1ccccc1)(c1ccccc1)C1CCN(CCCOc2ccc(-c3ccsc3)cc2)CC1,17.6% (active)
8,COc1ccc(CC(=O)Nc2c(C(N)=O)oc3ccccc23)cc1,6.51% (inactive)
9,Cc1cccc(C)c1NC(=O)CNC(=O)C1CCCC1,2.04% (inactive)
10,COc1ccc(OC)c2[nH]c(=O)c(CCNC(=O)C(=O)c3c[nH]c4ccccc34)cc12,9.04% (inactive)
11,CCc1ccc2c(c1)NC(=O)C2(C)Cc1ccc(OC(F)(F)F)cc1 (stereo not given),14.4% (active)
12,Fc1ccc(/C=N/Nc2nc(-c3cccnc3)nc3ccccc23)cc1,5.53% (inactive)
13,COC(=O)[C@@]1(Sc2ccc(C)cc2)CC(=O)N(c2cccc(SC)c2)[C@@H]1c1ccccc1,7.65% (inactive)
14,C=CCC[C@H](Cc1ccc(F)cc1)C(=O)OC[C@H](C)NC(=O)[C@H](CC=C)CC(=O)N(CCO)Cc1ccccc1,8.66% (inactive)
15,O=C(COC(=O)CCCSc1nc2ccccc2[nH]1)Nc1ccc(Oc2ccccc2)cc1,8.31% (inactive)
16,Cc1ccccc1OCC(=O)Nc1ccc(N2CCN(C(=O)C(C)C)CC2)c(Cl)c1,11.8% (active)
17,Cc1cc(C(C)(C)C)oc1C(=O)N(CC(=O)NC1CCCC1)Cc1ccc(Cl)cc1,13.9% (active)
18,C=CCC[C@@H](Cc1ccc(F)cc1)C(=O)O[C@H](CNC(=O)[C@H](CC=C)CC(=O)N(CCO)Cc1ccccc1)c1ccccc1,5.79% (inactive)
19,COc1ccc(CCNC2=C(Cl)C(=O)N(Cc3ccccc3)C2=O)cc1OC,10.4% (inactive)
20,COc1cc2ccccc2cc1C(=O)Nc1ccc(NC(=O)c2cccs2)cc1,7.21% (inactive)
21,COC(=O)Cc1nnn2c1[C@H](C)[C@H](c1ccccc1Br)OCC2,9.39% (inactive)
22,O=C(N/N=C/c1ccc(OC(=O)c2ccccc2Cl)cc1)c1ccc(O)cc1,8.92% (inactive)
23,O=C1c2ccccc2C(=O)N1CCC#Cc1ccc2cc(C3(O)CCCCC3)oc(=O)c2c1,12.9% (active)
24,Clc1ccc(Nc2ncnc3c2nnn3Cc2ccccc2)cc1,3.96% (inactive)
25,O=S(=O)(c1cccs1)N1CCCc2nc(-c3ccc(Br)cc3)ccc21,5.49% (inactive)
26,CCC(=O)Oc1cccc(C(=O)Nc2ccc(-c3nnc(-c4ccco4)o3)cc2)c1,4.99% (inactive)
27,NNC(=O)CNC(c1ccccc1)c1cc(Cl)ccc1NC(=O)c1ccccc1 (stereo not given),9.38% (inactive)
28,Cc1nn(-c2ccccc2)c(C)c1NC(=O)COC(=O)c1cc(Cl)ccc1O,11.4% (inactive)
29,C=CCc1cc(S(=O)(=O)c2ccc(O)c(CC=C)c2)ccc1O,3.77% (inactive)
30,CC(C)Oc1cc(F)ccc1-c1cc(C(=O)Nc2ccc(F)cc2)[nH]n1,5.64% (inactive)
